# Results reported in PubChem BioAssay (NCATS).
# Several values for one entry are separate records, joined by “and”; a condition that tells them apart may be missing. Equal entries are not always repeated. Records with an inconclusive call do not appear. A call without a number means that no potency is given here. Activity calls are given as the source filed them. Unless noted, the call rests on the fitted dose curve; in most records, active means well fitted curve in the direction sought with a large enough effect; inconclusive means small, poorly fitted or top-dose-only effect, or another doubt; inactive means no such curve, though single readings can be large; an effect the other way counts as inactive or inconclusive.
# Columns and labels:
# AS120 = experiment: qHTS profiling for inhibitors of Plasmodium falciparum proliferation (AID 504749); further: nearly all actives have a fitted effect of over 60% in size; conditions: P. falciparum in erythrocytes, SYBR Green DNA, 72 h; series mostly up to 28.7 µM
# How it was run: (§1)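 SYBR Green fluorescence (ex 485 nm, em 535 nm) reports parasite DNA after 72 h compound exposure of infected red cells at 0.3% parasitemia, 2.5% hematocrit; signal normalized to 0.29 uM artemisinin and vehicle wells.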
# ATS189 = experiment: as above; conditions: P. falciparum in erythrocytes, SYBR Green DNA, 72 h; series mostly up to 28.7 µM
# How it was run: as §1
# DFO2036 = experiment: as above; conditions: P. falciparum in erythrocytes, SYBR Green DNA, 72 h; series mostly up to 28.7 µM
# How it was run: as §1
# P94_40 = experiment: as above; conditions: P. falciparum in erythrocytes, SYBR Green DNA, 72 h; series mostly up to 28.7 µM
# How it was run: as §1
# TAB109 = experiment: as above; conditions: P. falciparum in erythrocytes, SYBR Green DNA, 72 h; series mostly up to 12.8 µM
# How it was run: as §1
# [1] = Cell Viability - SH-SY5Y (AID 544); conditions: SH-SY5Y neuroblastoma cell viability; viability change, negative = cytotoxic: at 92.2 µM (top of the series);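 further: cells exposed to compound for 40 hours; nearly all actives have a fitted effect of over 55% in size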
# How it was run: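 Quantitative HTS in SH-SY5Y neuroblastoma cells, 40 hr treatment at 37 °C, ATP content by luciferase luminescence; AC50 from Hill fits.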
# [2] = target: Vitamin D3 receptor (Homo sapiens) (UniProt P11473); experiment: qHTS assay for small molecule agonists of vitamin D receptor signaling (AID 588543; calls by dose curve)
# Sequence of Vitamin D3 receptor (Homo sapiens) (P11473 whole entry, looked up): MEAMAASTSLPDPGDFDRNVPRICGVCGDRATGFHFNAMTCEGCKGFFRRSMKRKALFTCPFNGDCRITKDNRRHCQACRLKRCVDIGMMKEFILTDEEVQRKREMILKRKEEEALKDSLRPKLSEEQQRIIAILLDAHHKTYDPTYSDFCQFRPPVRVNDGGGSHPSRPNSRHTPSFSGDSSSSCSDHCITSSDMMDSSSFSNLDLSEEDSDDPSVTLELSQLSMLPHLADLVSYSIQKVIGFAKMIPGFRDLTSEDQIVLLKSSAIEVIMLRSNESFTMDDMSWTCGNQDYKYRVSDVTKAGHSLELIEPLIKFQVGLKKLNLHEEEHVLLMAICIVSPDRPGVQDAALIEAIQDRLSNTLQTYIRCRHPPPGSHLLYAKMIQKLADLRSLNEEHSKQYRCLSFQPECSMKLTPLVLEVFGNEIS
# How it was run: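 GeneBLAzer VDR-UAS-bla HEK293T cells in 2% charcoal-stripped FBS medium were dosed with compound titrations for 16 h at 37 °C; CCF4 β-lactamase readout (405 nm ex, 460/530 nm em). EC50 and efficacy from Hill fits, normalized to 50 nM calcitriol (100%) and DMSO (0%).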
# [3] = qHTS assay for small molecule agonists of the antioxidant response element (ARE) signaling pathway (AID 651741; active means well fitted activation curve with a large enough effect in the signal ratio; the % refers to the signal ratio; further: potency means the concentration at half of the fitted maximal effect)
# How it was run: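 HepG2 ARE-bla reporter cells, 2,000/well; 5 h settle at 37 C/5% CO2; compound pin transfer (23 nL, DMSO); 16 h at 37 C; LiveBLAzer B/G FRET substrate, 2 h RT; fluorescence intensity read.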
# [4] = target: Nuclear receptor subfamily 1 group I member 2 (Rattus norvegicus) (UniProt Q9R1A7); experiment: qHTS assay for small molecule activators of the rat pregnane X receptor (rPXR) signaling pathway (AID 651751; call rule not given here); conditions: rPXR reporter cells, luciferase (One-Glo), 24 h
# Sequence of Nuclear receptor subfamily 1 group I member 2 (Rattus norvegicus) (Q9R1A7 whole entry, looked up): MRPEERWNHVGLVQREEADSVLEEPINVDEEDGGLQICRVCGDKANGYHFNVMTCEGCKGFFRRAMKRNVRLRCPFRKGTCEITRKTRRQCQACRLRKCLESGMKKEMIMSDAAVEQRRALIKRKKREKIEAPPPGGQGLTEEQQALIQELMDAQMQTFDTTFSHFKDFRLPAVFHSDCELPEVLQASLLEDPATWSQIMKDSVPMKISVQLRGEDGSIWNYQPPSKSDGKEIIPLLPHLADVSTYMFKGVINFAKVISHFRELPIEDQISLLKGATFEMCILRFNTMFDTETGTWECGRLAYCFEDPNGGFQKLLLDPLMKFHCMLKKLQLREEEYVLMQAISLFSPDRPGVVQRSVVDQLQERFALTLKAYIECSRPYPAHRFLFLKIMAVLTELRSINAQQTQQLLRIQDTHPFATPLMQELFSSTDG
# [5] = MultiTox-Fluor Cytotoxicity Assay - LYMP1-001 - Dead Cells (AID 946)
# How it was run: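 AC50 from Hill fit of concentration-response; data normalized to DMSO (basal) and 15 uM tetraoctylammonium bromide (100%). LYMP1-001 lymphoblastoid cells, 2500/well, 16 hr compound at 37 C; dead-cell protease fluorescence, Ex/Em 485/520.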
# [6] = Cell Viability - LYMP1-003 - Assay at 40 hr (AID 964); further: nearly all actives have a fitted effect of over 60% in size; further: potency means the concentration at half of the fitted maximal effect
# How it was run: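 Acute toxicity is scored as a concentration-dependent loss of intracellular ATP in LYMP1-003 cells (2500/well, complete medium) after 40 hr at 37 C, measured by CellTiter-Glo luminescence; AC50 values derive from standard Hill modelling.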
# [7] = Cell Viability - LYMP2-014 (AID 983);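 further: cells exposed to compound for 24 h at 37 °C; nearly all actives have a fitted effect of over 50% in size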
# How it was run: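 Quantitative HTS in lymphoblastoid cells: 24 hr compound exposure, then CellTiter-Glo ATP luminescence. Positive control was tetraoctylammonium bromide, 6.4pM to 92 uM.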
# [8] = Cell Viability - LYMP2-016 (AID 984); further: nearly all actives have a fitted effect of over 55% in size
# How it was run: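 Human lymphoblastoid cells (LYMP2-016), 2500/well in complete medium, preincubated 5 hr at 37 C, then compound-treated 24 hr at 37 C. Intracellular ATP read by CellTiter-Glo luminescence after 30 min at room temperature; AC50 from Hill-equation concentration-response fits.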
# [9] = Cell Viability - LYMP1-002 - Assay at 24 hr (AID 993)
# How it was run: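 Viability was judged from intracellular ATP using a luciferase read-out, following a 24-hour compound incubation at 37 C of lymphoblastoid cells seeded at 2500 per well. Concentration-response data were fitted to the Hill equation for AC50.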
# [10] = qHTS assay for small molecule agonists of retinoid X receptor alpha signaling (AID 588544); conditions: HEK293T RXRa-UAS-bla, beta-lactamase reporter, 18 h; 530 nm emission
# [11] = Cellular Toxicity (caspase-3) Hek293 (AID 664);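 further: cells exposed to compound for 16 h at 37 °C before readout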
# How it was run: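 Apoptosis readout: Caspase-Glo 3/7 signal in human HEK293 cells following 16-hour compound incubation. Responses scaled between DMSO baseline and 100 uM tamoxifen.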
# [12] = MultiTox-Fluor Cytotoxicity Assay - LYMP1-001 - Live Cells (AID 947)
# [13] = Cell Viability - LYMP2-011 (AID 969); further: nearly all actives have a fitted effect of over 60% in size; further: potency means the concentration at half of the fitted maximal effect
# How it was run: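 Cells seeded at 2500 per well rest 5 hr before compound addition, then incubate 24 hr at 37 C. CellTiter-Glo reagent is added for 30 min at room temperature before luminescence detection.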
# [14] = Cell Viability - LYMP2-015 (AID 971);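 further: cells exposed to compound for 24 h; nearly all actives have a fitted effect of over 55% in size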
# How it was run: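 AC50 values reflect Hill-model fits of ATP-based luminescence (CellTiter-Glo) from a human lymphoblastoid line, 2500 cells/well, treated 24 hr at 37 C.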
# [15] = Cell Viability - LYMP2-019 (AID 973);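 further: cells exposed to compound for 24 h at 37 °C; nearly all actives have a fitted effect of over 55% in size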
# How it was run: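 AC50 values come from Hill-equation modelling of qHTS concentration-response curves, where viability is measured as luciferase-based ATP luminescence in the lymphoblastoid line after 24 hr compound exposure in complete culture medium.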
smiles,measurement,setting,value
C[C@]12CC[C@H](O)CC1=CCC1C2CC[C@]2(C)C(=O)CC[C@@H]12 (some centres not stated),Potency,AS120,inactive
same,Potency,ATS189,inactive
same,Potency,DFO2036,inactive
same,Potency,P94_40,inactive
same,Potency,TAB109,inactive
CCCC[N+]1(C)C2CC(OC(=O)C(CO)c3ccccc3)CC1C1OC12 (configuration not stated),Potency,AS120,inactive
same,Potency,ATS189,inactive
same,Potency,DFO2036,inactive
same,Potency,P94_40,inactive
same,Potency,TAB109,inactive
ClC1=C(Cl)C2(Cl)C3C4C=CC(C4)C3C1(Cl)C2(Cl)Cl (configuration not stated),Potency,[1],inactive
same,outcome,[2],inactive
same,Potency,[3],66.8 µM (active)
same,max response,[4],5.53% (inactive)
c1ccc(N=Nc2ccccc2)cc1,Potency,[1],inactive
same,Potency,[5],inactive
same,Potency,[6],inactive
same,Potency,[7],inactive
same,Potency,[8],inactive
same,Potency,[9],inactive
same,outcome,[2],inactive
same,max response,[10],8.95% and -1.18%
same,max response,[4],-2.25% (inactive) and 1.3% (inactive)
CCNc1nc(Cl)nc(NC(C)C)n1,Potency,[1],inactive
same,outcome,[11],inactive
same,Potency,[5],inactive
same,Potency,[12],inactive
same,Potency,[6],inactive
same,Potency,[13],inactive
same,Potency,[14],inactive
same,Potency,[15],inactive
same,Potency,[7],inactive
same,Potency,[8],inactive
same,Potency,[9],inactive
same,outcome,[2],inactive
same,max response,[10],15.9% and 26.8%
same,Potency,[3],inactive
C=CCc1ccc2c(c1)OCO2,Potency,[1],inactive
same,outcome,[11],inactive
same,Potency,[5],inactive
same,Potency,[12],inactive
same,Potency,[6],inactive
same,Potency,[13],inactive
same,Potency,[14],inactive
same,Potency,[15],inactive
same,Potency,[7],inactive
same,Potency,[8],inactive
same,Potency,[9],inactive
same,outcome,[2],inactive
same,max response,[10],1.6%
same,max response,[4],3.14% (inactive)
COC(=O)NC(=S)Nc1ccccc1NC(=S)NC(=O)OC,outcome,[11],inactive
same,Potency,[5],inactive
same,Potency,[12],inactive
same,Potency,[13],inactive
same,Potency,[14],inactive
same,Potency,[15],inactive
same,Potency,[7],inactive
same,Potency,[8],inactive
same,Potency,[9],inactive
same,outcome,[2],inactive
same,max response,[10],18.1% and -8.17%
same,Potency,[3],37.6 µM (active)
same,max response,[4],13.9% (inactive) and 14.6% (inactive)
O=S1OCC2C(CO1)C1(Cl)C(Cl)=C(Cl)C2(Cl)C1(Cl)Cl (configuration not stated),Potency,[6],39.8 µM (active)
same,Potency,[13],inactive
same,Potency,[14],inactive
same,Potency,[15],inactive
same,Potency,[7],inactive
same,max response,[10],-15.4%
same,Potency,[3],66.8 µM (active)
O=C(O)COc1ccc(Cl)cc1Cl,Potency,[1],inactive
same,outcome,[11],inactive
same,Potency,[5],inactive
same,Potency,[12],inactive
same,Potency,[6],inactive
same,Potency,[13],inactive
same,Potency,[14],inactive
same,Potency,[15],inactive
same,Potency,[7],inactive
same,Potency,[8],inactive
same,Potency,[9],inactive
same,outcome,[2],inactive
same,max response,[10],29.1%
same,Potency,[3],48.6 µM (active)
same,max response,[4],-0.13% (inactive) [middle of 4 runs]
C=CCc1ccc(OC)cc1,Potency,[1],inactive
same,outcome,[11],inactive
same,Potency,[5],inactive
same,Potency,[12],inactive
same,Potency,[6],inactive
same,Potency,[13],inactive
same,Potency,[14],inactive
same,Potency,[15],inactive
same,Potency,[7],inactive
same,Potency,[8],inactive
same,Potency,[9],inactive
same,max response,[10],-5.04%
same,Potency,[3],inactive
same,max response,[4],0.607% (inactive)
CCNC[C@H](O)c1cccc(O)c1,Potency,AS120,inactive
same,Potency,ATS189,inactive
same,Potency,DFO2036,inactive
same,Potency,P94_40,inactive
same,Potency,TAB109,inactive
CCOCN(C(=O)CCl)c1c(C)cccc1CC,outcome,[11],inactive
same,Potency,[12],inactive
same,Potency,[6],50.1 µM (active)
same,Potency,[13],50.1 µM (active)
same,outcome,[2],inactive
same,Potency,[3],7.5 µM (active) and 7.7 µM (active)
same,max response,[4],-4.5% (inactive) and -5.56% (inactive)
